Assay outcomes from PubChem BioAssay.
KB-V1 MDR tox: qHTS assay for MDR1-selective chemotherapeutics: Primary screen using the drug-selected MDR subline cells KB-V1; KB-V1 MDR cells viability, CellTiter-Glo, 72 h; Potency, µM (series often up to 46.1 µM), most hits filed as cytotoxic; actives 3.4% (n = 400,000); also: % is scaled to controls: 0 for no effect and ±100 for the full control effect; nearly all actives have a fitted effect of over 60% in size
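Potencies derive from concentration-effect curves fitted to normalized luminescence (CellTiter-Glo) of KB-V1 cells treated for 72 h at 37 degrees C in phenol-red-free DMEM containing 10% FBS.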
SW480 rerep: A quantitative high throughput screen for small molecules that induce DNA re-replication in SW480 colon adenocarcinoma cells; Potency, µM (top dose mostly 46.1 µM), for the others: at the top dose re-replication activation, actives largely listed as activators; actives 1.8% (n = 340,000); SW480 DNA re-replication, Hoechst DNA content imaging, 48 h; AID 624297, 2012; also: % of control where 0% means no effect; nearly all actives have a fitted effect of over 55% in size
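Hoechst fluorescence of nuclei (405 nm excitation, 500-530 nm emission) measured by plate-scanning imager after 48 hr compound exposure at 37 C; re-replication scored as increased number of nuclei with elevated intensity.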
KB-3-1 tox: qHTS assay for MDR1-selective chemotherapeutics: Primary screen using the parental adenocarcinoma cell KB-3-1; KB-3-1 viability, CellTiter-Glo ATP luminescence, 72 h; Potency, µM (series often up to 46.1 µM), usual class: cytotoxic; actives 1.4% (n = 400,000); AID 1347075, 2019; also: % is scaled to controls: 0 for no effect and ±100 for the full control effect; nearly all actives have a fitted effect of over 60% in size
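Cells are dispensed, compounds pinned in, plates held at 37 °C for 72 h, then CellTiter-Glo is added and luminescence read after 10 minutes. Cell line: parental KB-3-1 in phenol-red-free DMEM, 10% FBS.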
MCF10A rerep: A quantitative high throughput screen for small molecules that induce DNA re-replication in MCF 10a normal breast cells; MCF 10A DNA re-replication, Hoechst nuclear intensity, 48 h; actives 2.9% (n = 350,000); Potency, µM (highest dose often 46.1 µM), inactives show at the top dose activity, positive = re-replication, hits mostly activators; also: % of control where 0% means no effect; nearly all actives have a fitted effect of over 50% in size
ELG1 DNA repair: qHTS screen for small molecules that inhibit ELG1-dependent DNA repair in human embryonic kidney (HEK293T) cells expressing luciferase-tagged ELG1. actives 2.3% (n = 330,000). HEK293T ELG1-luciferase reporter, luminescence, 16 h; DNA damage induced by 5-fluorouridine. Potency, µM (titrated, usually from 46.1 µM), inactives show at the top dose activity change, negative = inhibition, usual class: inhibitors; also: % is scaled to controls: 0 for no effect and ±100 for the full control effect; nearly all actives have a fitted effect of over 55% in size
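HEK293T cells expressing luciferase-tagged ELG1 (2,000/well) received 5-Fluorouridine plus compound or DMSO for 16 hr at 37 °C. Luciferase was read by ONE-Glo luminescence after 30 min at room temperature.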
* hit, by the source's call; i = inactive; ? = inconclusive; . = not tested or not shown. Compounds with a hit are over-represented: about 8.2% of the library has one in this group of screens. Calls follow the shape of the dose curve; as a rule, active = well fitted curve in the direction sought with a large enough effect; inconclusive = small, poorly fitted or top-dose-only effect, or another doubt; inactive = no such curve, though single readings can be large; an effect the other way counts as inactive or inconclusive. Potency is read from the fitted curve at half-maximal effect.

SMILES | KB-V1 MDR tox | SW480 rerep | KB-3-1 tox | MCF10A rerep | ELG1 DNA repair
CCC(C)Nc1nnnc2c1sc1nc3c(cc12)COC(C)(C)C3 (stereo not drawn) | ? | -8% | i | ? | 23µM*
O=C(NCC(c1ccco1)N1CCc2ccccc2C1)c1ccc(Cl)c([N+](=O)[O-])c1 (stereo not drawn) | i | 1% | i | ? | -16%
CC1(C)CC(=O)C(N=Nc2cc(C(F)(F)F)ccc2Cl)=C(O)C1 | i | -18% | i | 0.52µM* | -11%
Cc1cc(C)cc(NS(=O)(=O)c2c(C)nc3scc(C)n3c2=O)c1 | i | . | i | . | .
N/C(=C\c1ccccc1)c1ccncc1 | i | . | i | . | .
COc1ccc(CCNC(=O)c2ccc(-c3ccc([N+](=O)[O-])cc3Cl)o2)cc1OC | i | 2% | i | ? | 18µM*
O=c1[nH]c(CN2CCN(S(=O)(=O)/C=C/c3ccccc3)CC2)nc2cc(Cl)ccc12 | ? | ? | 23µM* | 18µM* | ?
COC(=O)C1[C@@H](OC)C(OC(=O)COc2ccc(OC)cc2)C[C@@H]2CN3CCc4c([nH]c5cc(OC)ccc45)[C@H]3C[C@H]12 (stereo partly drawn) | . | 0% | . | 18% | .
COc1ccc(NC(=O)CSc2nc(-c3cccs3)cc(C(F)(F)F)n2)cc1Cl | 5.2µM* | . | i | . | .
CCN(CC)CCOC(=O)c1ccc(Nc2c3c(nc4ccccc24)CCC3)cc1 | i | . | i | . | .
Cc1ccc(Cc2c(-c3ccc(F)cc3)nc3c(Cl)cc(C(F)(F)F)cn23)cc1 | i | . | ? | . | .
COC(=O)c1c(-c2ccc(Cl)cc2)noc1N1CCN(c2ccc(OC)cc2)CC1 | i | . | i | . | .
CC(C)Cn1c(O)c(N=NC(=O)c2cccc(S(=O)(=O)N3CCCCC3)c2)c2ccccc21 | 2.1µM* | ? | ? | ? | ?
CCOC(=O)C1=C(CC)Nc2ccccc2N=C1NC(=O)c1oc2ccccc2c1C | ? | 20% | i | ? | ?
Cc1c(Cl)cccc1NC(=O)CNc1cccc(S(=O)(=O)N(C)C)c1 | 16µM* | 1% | i | -9% | ?
CC(=O)c1c(C)[nH]c(C(=O)Nc2nc(-c3ccc(-c4ccccc4)cc3)cs2)c1C | 21µM* | 5% | 15µM* | 3.3µM* | 21µM*
CN(C)CCCN(C(=O)c1ccc(S(=O)(=O)N(C)C)cc1)c1nc2cc3c(cc2s1)OCO3 | i | -7% | i | 2% | 3%
C(=Nc1ccc(/C=C/c2ccnc3ccccc23)cc1)c1cccs1 | i | . | ? | . | .
Nc1cccnc1S(=O)(=O)c1ccccc1 | ? | -1% | i | 5% | 6%
CCOC(=O)c1c(NC(=O)C2c3ccccc3Oc3ccccc32)sc(C)c1C | i | . | i | . | .
CCOCCCNC(=S)Nc1ccc2nc(N3CCCC3)cc(C)c2c1 | 7.3µM* | -62% | i | 1% | 13%
Nc1nc(CSc2nnnn2-c2ccccc2)nc(N2CCCc3ccccc32)n1 | ? | 0% | i | ? | 16µM*
CC(C)c1ccc(NC(=O)CCCc2nc(-c3ccc(Cl)cc3)no2)cc1 | i | . | i | . | .
Cc1cccc(NS(=O)(=O)c2ccc(C(=O)N3CCN(c4ccccc4O)CC3)cc2)c1C | ? | 1% | ? | 23µM* | 21µM*
COc1ccc(C#Cc2c(-c3ccccc3)n(C)c3ccccc23)cc1 | i | ? | ? | ? | 12%
Cc1ccc(C)c(N2N=C(C(=O)Nc3ccccc3N3CCOCC3)CCC2=O)c1 | . | 12% | . | ? | 15µM*
CC(=O)c1ccc(Nc2nc3ccccc3nc2NS(=O)(=O)c2cccs2)cc1 | ? | -6% | ? | 15µM* | 12µM*
